Laboratory results as given in PubChem BioAssay AID504834 (National Center for Advancing Translational Sciences (NCATS), 2011).
Among all 320,000 compounds or so, about 22,000 (6.9%) were called active. Roughly 27% stayed inconclusive and do not appear here. The call rests on the fitted dose curve; in most records, active means well fitted inhibition curve with a large enough effect; inconclusive means small, poorly fitted or top-dose-only effect, or another doubt; inactive means no such curve, though single readings can be large or run the other way. The entries come from a sample that favours actives as a whole. Where a call stands in place of a potency, no number is given.
Potency means the concentration at half of the fitted maximal effect.

Assay: Primary qHTS for delayed death inhibitors of the malarial parasite plastid, 96 hour incubation
Settings: P. falciparum luciferase reporter growth; series mostly up to 28.7 µM
From the text: The goal of this screen is to discover new antimalarial compounds that act by inhibiting the development of the apicoplast in the malarial parasite Plasmodium falciparum. The biochemical processes that make this organelle essential for erythrocytic stage parasites are not well understood. However, antibiotics such as azithromycin and tetracycline, which target the apicoplast translational machinery, have a potent antimalarial effect.
We have developed a cell-based assay that measures parasite growth based on the expression of an integrated copy of a firefly luciferase reporter. To detect small molecules that cause this "delayed death" phenotype, erythrocytes infected with the luciferase-expressing parasites were incubated with compounds for either one or two generations, corresponding to 48 and 96 hours, respectively. Compounds that inhibit parasite growth in the second generation, but not the first, should be enriched in antimalarials that target the apicoplast. Growth inhibition is detected by a decrease in luciferase activity.
Assay Provider: David Fidock and Eric Ekland, Columbia University
Keywords: NIH Roadmap, MLPCN, MLI, MLSMR, qHTS, NCGC, qHTS, malaria, luciferase, viability
Four microliters of infected erythrocytes (2% hematocrit, 0.05% parasitemia final concentration) in culture medium were dispensed and the plates incubated for 96 hours at 37 C in 5% CO2. Two microliters of luciferase detection reagent was added and luminescence was detected by a ViewLux (PerkinElmer) reader.
With `O=C(CSC(=S)N1CCOCC1)c1cc(Br)cc(Br)c1O` the Potency was “inactive”. With `N#Cc1ccccc1NC(=O)c1ccc2c(c1)OCO2` the Potency was “inactive”. For `O=C(CS(=O)(=O)Cc1ccccc1)NCC1CCCO1` (configuration not stated), the Potency was 2.94 µM (active). In the case of `COc1ccc(CNc2cc(C)cc(C)c2)cc1OC`, the Potency is reported as “inactive”. With `COc1cc(C(=O)OC2CCOC2=O)c([N+](=O)[O-])cc1OC` (configuration not stated) the Potency was “inactive”. In the case of `CN(C)CCCn1c(SCc2ccc(Cl)cc2)nnc1-c1ccncc1`, the Potency is reported as 2.94 µM (active). In the case of `Cn1c(-c2ccc(C(F)(F)F)cc2)cc2onc(-c3ccccc3)c2c1=O`, the Potency is reported as “inactive”. In the case of `CCc1noc(C)c1C(=O)NNC(=O)c1ccc(F)cc1`, the Potency is reported as “inactive”. In the case of `C/C=N/N(c1ccccc1)c1ccccc1`, the Potency is reported as “inactive”. With `O=C(c1cc(COc2c(F)cccc2F)on1)N1CCSCC1` the Potency was “inactive”. In the case of `CCOc1cc(/C=C/c2nc3ccccc3c(=O)[nH]2)cc(Br)c1OC`, the Potency is reported as “inactive”. In the case of `Cc1cccc(C2C3=C(CCCC3=O)N=C3c4ccccc4C(=O)C32)c1` (configuration not stated), the Potency is reported as “inactive”. In the case of `Cc1ccc2[nH]c(=O)c(CN(C)S(=O)(=O)c3cccc4nonc34)cc2c1`, the Potency is reported as “inactive”. With `O=C(Nc1ccc(F)cc1)C1CCCN(S(=O)(=O)c2ccc(-n3cnnn3)cc2)C1` (configuration not stated) the Potency was “inactive”. For `COc1ccc2nc(SCC(=O)Nc3c(C)cc(C)cc3C)[nH]c2c1`, the Potency was “inactive”. With `COc1ccc(C(=O)C2CCCN(C(=O)c3cnsn3)C2)c(C)c1` (configuration not stated) the Potency was “inactive”. In the case of `O=C(c1ccc(OC2CCN(C/C=C/c3ccc(F)cc3)CC2)cc1)N1CCCCC1`, the Potency is reported as “inactive”. In the case of `Cc1cc(C)cc(NC(=O)c2cccc(NC(=O)C3C4CC5OC(=O)C3C5C4)c2)c1` (configuration not stated), the Potency is reported as 0.0738 µM (active). With `O=C(CCc1c[nH]c2ccccc12)NCCOc1ccccc1` the Potency was “inactive”. With `CC(NC(=O)Nc1cccc([N+](=O)[O-])c1)c1ccc2c(c1)OCO2` (configuration not stated) the Potency was 2.08 µM (active). In the case of `O=C(C1=C[C@H](c2ccc(C(F)(F)F)cc2)C[C@H](OCc2ccc(CO)cc2)O1)N1CCN(Cc2ccccc2)CC1`, the Potency is reported as 13.1 µM (active). For `O=C(/C=C/Nc1ccccc1OC(F)(F)F)C(F)(F)F`, the Potency was “inactive”. With `COc1cccc(NC(=O)C(Sc2nc3ccccc3c(=O)n2CC(C)C)c2ccccc2)c1` (configuration not stated) the Potency was 2.62 µM (active). For `CC(C)NC(=O)C(c1ccc(F)cc1)N(C(=O)CCC(=O)Nc1ccccn1)c1ccccc1F` (configuration not stated), the Potency was “inactive”. With `CCCCN(C(=O)c1ccc(S(=O)(=O)N2CCOCC2)cc1)C1CCS(=O)(=O)C1` (configuration not stated) the Potency was “inactive”. For `C/C(=N\NC(=O)Cc1ccc(Br)cc1)c1cccnc1`, the Potency was “inactive”. In the case of `CN(C)c1ccc(/C=C/C(=O)c2ccc(O)cc2)cc1[N+](=O)[O-]`, the Potency is reported as “inactive”. In the case of `CCOC(=O)NN1C(=O)c2ccccc2NC1c1ccccc1O` (configuration not stated), the Potency is reported as 14.7 µM (active). With `COc1cc(/C=N/Nc2nc3ccccc3s2)ccc1O` the Potency was “inactive”. In the case of `Cc1ccc(C)c(OCC(=O)NNC(=O)C2CCC2)c1`, the Potency is reported as “inactive”. For `CCOC(=O)c1cc(C(=O)Nc2ccc(S(=O)(=O)Nc3ccc(OC)cc3)cc2)nn1C`, the Potency was 11.7 µM (active). In the case of `CCN(C(=O)c1ccc(Br)cc1)c1ccccc1`, the Potency is reported as “inactive”. In the case of `CCOC(=O)c1c(C)[nH]c(C)c1S(=O)(=O)N(C)CC(=O)Nc1ccccc1C`, the Potency is reported as “inactive”. With `O=C(NC1CCCC1)C(c1ccc(Cl)cc1)N(C(=O)c1csnn1)C1CC1` (configuration not stated) the Potency was “inactive”. In the case of `CNC(=O)C1CC(=O)N(Cc2ccc3c(c2)OCO3)C(=Nc2ccc(F)cc2)S1` (configuration not stated), the Potency is reported as 6.57 µM (active). With `Cc1cccc(N2CCN(C(=O)C3CCN(S(=O)(=O)c4cnc[nH]4)CC3)CC2)c1C` the Potency was “inactive”. With `CC(=O)Nc1ccc(C(=O)Nc2nc(-c3cc(C)n(Cc4ccccc4)c3C)cs2)cc1` the Potency was 4.15 µM (active). For `CC(=O)c1ccc(S(=O)(=O)Nc2ccc(C(=O)NCC(c3ccccc3)N(C)C)cc2)cc1` (configuration not stated), the Potency was “inactive”. With `COCCNC(=S)N/N=C/c1c(C)[nH]c2ccccc12` the Potency was “inactive”. With `Cc1cccc([C@@H]2[C@@H]3C(=O)N(C)C(=O)[C@@H]3[C@@H]3C(=O)Nc4ccccc4C(=O)N23)c1` the Potency was “inactive”. With `CC1CCCCC1NC(=O)CSc1nnc(-c2ccncc2)n1CCCN(C)C` (configuration not stated) the Potency was “inactive”. In the case of `COc1ccc2cc(C3=CC(=O)C[C@H](c4ccc5c(c4)OCO5)C3)ccc2c1`, the Potency is reported as “inactive”. In the case of `COc1cccc(Cn2cc(/C=N/NC(=O)c3cc(O)cc(O)c3)c3ccccc32)c1`, the Potency is reported as “inactive”. For `CC1CCN(C(=O)CCNC(=O)c2ccccc2)CC1`, the Potency was “inactive”. With `COc1ccc(OC)c(-c2csc(-c3cccs3)n2)c1` the Potency was “inactive”. For `Cc1ccc2c(c1)N(CC(=O)NCCCN1CCCCC1)C(=O)c1cccnc1O2`, the Potency was 9.28 µM (active). For `Cc1ccc(CNC(=O)CSc2nnc3c(n2)[nH]c2ccc(F)cc23)cc1`, the Potency was “inactive”. For `C/C(=N\NC(N)=S)c1ccncc1`, the Potency was “inactive”. In the case of `O=C(O)c1cc(S(=O)(=O)N(Cc2ccccc2)c2cccc(C(F)(F)F)c2)ccc1Cl`, the Potency is reported as “inactive”. For `Cc1ccc(S(=O)(=O)N2CCC(Oc3ccc(-n4cnnn4)cc3)CC2)cc1`, the Potency was “inactive”. With `CCCCCCCNC(=O)C1(CC2CC(c3cccc(Br)c3)=NO2)CCN(C(=O)c2cc(OCC)c(OCC)c(OCC)c2)CC1` (configuration not stated) the Potency was 0.329 µM (active). With `CN1c2ccc([N+](=O)[O-])cc2C(C)(C)C12C=Cc1cc(C(=O)O)ccc1O2` (configuration not stated) the Potency was “inactive”. For `Nc1cc(N2CCCCCC2)c2nonc2c1[N+](=O)[O-]`, the Potency was “inactive”. For `C[C@H](NC(=O)C1CC(=O)N(c2ccc3c(c2)OCO3)C1)C(=O)NCc1ccco1` (some centres not stated), the Potency was “inactive”. In the case of `O=C1C=C(c2cccc(Cl)c2O)C[C@@H](c2ccc(F)cc2)C1`, the Potency is reported as 4.65 µM (active). For `O=C(Nc1ccc(CN2CCOCC2)cc1)c1cc(Cl)ccc1Cl`, the Potency was “inactive”. For `CSc1ccccc1NC(=O)c1ccc2c(c1)CCN2S(C)(=O)=O`, the Potency was “inactive”. In the case of `COc1ccc(OC)c(N=Cc2c(O)[nH]c3ccccc23)c1`, the Potency is reported as “inactive”. For `COc1ccc(C(=O)C2CCCN(Cc3ccc4nonc4c3)C2)c(C)c1` (configuration not stated), the Potency was “inactive”. With `O=C(Cn1c(NCCO)nc2ccccc21)c1ccc(Cl)cc1Cl` the Potency was “inactive”. In the case of `CC1=CC(C)(C)N(C(=O)CSc2nnc(-c3ccccc3)o2)c2ccc(C)cc21`, the Potency is reported as 13.1 µM (active). With `C#CCOCCOCCOCCNc1nc(N2CCN(C(=O)[C@H](CCCCN)n3cc(CCC(=O)O)nn3)CC2)nc(N2CCN(C(=O)[C@H](CCCCN)n3cc(CC(C)O)nn3)CC2)n1` (some centres not stated) the Potency was “inactive”. For `O=C(N/N=C/c1ccccn1)c1ccc(S(=O)(=O)N2CCCCCC2)cc1`, the Potency was “inactive”. With `COc1ccc(Cl)cc1NS(=O)(=O)c1cccc(C(=O)NCC2CCCO2)c1` (configuration not stated) the Potency was “inactive”. With `C=CCn1c(SCc2ccc(Cl)c(Cl)c2)nnc1C(CO)NC(=O)c1ccc(OC)cc1` (configuration not stated) the Potency was “inactive”. In the case of `COc1ccc(C(=O)NC(C)Cn2nc(C)cc2C)cc1OC1CCN(C(C)=O)CC1` (configuration not stated), the Potency is reported as “inactive”. For `COC(=O)C1=C(Nc2ccc(OC)cc2)C=C(C)C(C(=O)OC)C1c1ccc(C)cc1` (configuration not stated), the Potency was “inactive”. In the case of `O=C(c1cccc(S(=O)(=O)N2CCOCC2)c1)N1CCOCC1`, the Potency is reported as “inactive”. In the case of `COc1ccc(NC(=O)CN(C)C(=O)CC2CCCCC2)cc1`, the Potency is reported as “inactive”. For `O=C(c1ccc2c(c1)OCO2)N1CCOCC1`, the Potency was “inactive”. For `Cc1cc(C)n2nc(SCC(=O)NC(=O)NCc3ccco3)nc2n1`, the Potency was “inactive”. In the case of `O=C(CSc1ccc(-c2ccc(-n3cccn3)cc2)nn1)Nc1ccc([N+](=O)[O-])cc1`, the Potency is reported as “inactive”. In the case of `COc1ccc(S(=O)(=O)N2CCOCC2)cc1C(=O)Nc1nc2ccccc2s1`, the Potency is reported as “inactive”. With `Cc1ccc(C)c(S(=O)(=O)N2CCN(CC(=O)Nc3ccc([N+](=O)[O-])cc3)CC2)c1` the Potency was 10.4 µM (active). In the case of `Cn1c(=O)cc(SCC(=O)N2CCCC2)c2cc(Cl)ccc21`, the Potency is reported as “inactive”. With `Cc1ccc(CC2CC(=O)N(c3cc(C)ccc3C)C2=O)cc1` (configuration not stated) the Potency was “inactive”. With `Nc1nnnn1/N=C/c1cc([N+](=O)[O-])ccc1O` the Potency was “inactive”. With `C=CCn1c(SCC(=O)c2ccc(Br)cc2)nnc1C(C)NC(=O)Cc1ccc(OC)cc1` (configuration not stated) the Potency was “inactive”. With `N#Cc1cccc(CSc2ncnc(N)n2)c1` the Potency was “inactive”. With `Cc1ccccc1CSCCNC(=O)c1ccc(Cl)c(S(=O)(=O)N2CCOCC2)c1` the Potency was 13.1 µM (active). With `COc1ccc(/C=C/c2nnc(NC(=O)C(C)C)s2)cc1` the Potency was “inactive”. With `CCn1c(-c2ccncc2)n[nH]c1=S` the Potency was “inactive”. With `COc1ccc(N2CCN(C(=O)CCNC(=O)c3ccc(Br)cc3)CC2)cc1` the Potency was “inactive”. With `O=c1[nH][nH]c(=O)c2cc(N3CCCC3)ccc12` the Potency was 9.28 µM (active). With `Cc1cc(OCC(=O)Nc2c(C)n(C)n(-c3ccccc3)c2=O)ccc1[N+](=O)[O-]` the Potency was “inactive”. In the case of `COCC(=O)N1CCc2ccc(NC(=O)c3ccccc3Cl)cc2C1`, the Potency is reported as “inactive”. In the case of `CC(=O)c1ccc2c(ccc3ccccc32)c1`, the Potency is reported as “inactive”. In the case of `CCOC(=O)C1(Cc2ccccc2C)CCCN(S(C)(=O)=O)C1` (configuration not stated), the Potency is reported as “inactive”. With `CCOC(=O)Nc1ccc(NC(=O)OCC)cc1` the Potency was “inactive”. In the case of `O=C(NCc1cc(C(F)(F)F)cc(C(F)(F)F)c1)C1CC(c2cccc(F)c2)=NO1` (configuration not stated), the Potency is reported as “inactive”. With `COc1ccc(-c2csc(N3CCN(Cc4ccc5c(c4)OCO5)CC3)n2)cc1` the Potency was “inactive”. For `CC12CCC(=O)N1C(C(=O)Nc1ccc(F)c(F)c1F)CS2` (configuration not stated), the Potency was “inactive”. In the case of `Cn1c2c(c(=O)n(C)c1=O)[C@@H]1c3c(ccc4ccccc34)OC[C@@H]1CO2`, the Potency is reported as “inactive”. For `COc1ccc(NCCc2ccccn2)cc1`, the Potency was “inactive”. With `O=C1CC(c2cccc(F)c2)C2=C(CCCC2=O)N1` (configuration not stated) the Potency was 9.28 µM (active). With `CCOC(=O)C1=C(CN2CCCCCC2)NC(=O)NC1c1cccc([N+](=O)[O-])c1` (configuration not stated) the Potency was “inactive”. In the case of `CCCCSc1nnc2c(n1)OC=Nc1ccccc1-2`, the Potency is reported as “inactive”. With `COc1ccccc1NS(=O)(=O)c1ccc(C(=O)N2CCN(c3ccccc3O)CC2)cc1` the Potency was 11.7 µM (active). In the case of `O=C(CSC1=Nc2ccccc2C2=NC(c3ccccc3)C(=O)N12)NCC1CCCO1` (configuration not stated), the Potency is reported as 7.38 µM (active). For `COC(=O)C1=C(C)Nc2ncnn2C1c1cccnc1` (configuration not stated), the Potency was “inactive”. In the case of `O=C(CN1CCCCCC1)Nc1c(Cl)cc(Cl)cc1Cl`, the Potency is reported as “inactive”. For `CC(C)Cc1nnc(NC(=O)CCc2ccccc2)s1`, the Potency was “inactive”. With `CC(C)Oc1ccc(S(=O)(=O)N2CCOCC2)cc1NC(=O)C1CCCC1` the Potency was 11.7 µM (active). For `COc1ccccc1CNS(=O)(=O)c1c(C)[nH]c(C)c1C(=O)N1CCCCC1`, the Potency was “inactive”. In the case of `CCC(=O)Nc1ccccc1N1CCN(S(C)(=O)=O)CC1`, the Potency is reported as “inactive”. With `O=C(NCC(=O)N1CCN(c2ccccc2O)CC1)c1ccc2ccccc2c1` the Potency was 6.57 µM (active). In the case of `O=C(Nc1c2c(nn1-c1ccccc1)CS(=O)(=O)C2)C1CCCC1`, the Potency is reported as “inactive”.
